# Data taken from paper PMC7862700, “An all-to-all approach to the identification of sequence-specific readers for epigenetic DNA modifications on cytosine”.
# Tests used:
# Test in all cases: DAPPL (digital affinity profiling via proximity ligation, sequencing); 10 mM Tris-HCl pH 7.5, 50 mM NaCl, 1 mM DTT, 4% glycerol, room temperature, 30 min; GST-TFs on glutathione beads, 16-mer random dsDNA library, 0.1% formaldehyde crosslink after washing; high values mean tight binding
# FEV = target: T1, FEV (Homo sapiens, UniProt Q99581 1-238); details: protein: recombinant; tags: N-terminal GST; dsDNA, one strand shown
# T1 sequence: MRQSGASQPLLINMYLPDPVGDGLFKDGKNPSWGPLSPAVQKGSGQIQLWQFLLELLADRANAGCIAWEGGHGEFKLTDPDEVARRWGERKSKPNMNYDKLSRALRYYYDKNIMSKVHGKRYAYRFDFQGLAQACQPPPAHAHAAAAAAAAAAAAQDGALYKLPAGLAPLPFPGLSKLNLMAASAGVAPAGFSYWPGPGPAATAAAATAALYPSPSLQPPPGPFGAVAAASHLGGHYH
# Outline: (§1)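 Human transcription factors fused to GST were expressed in yeast, captured on glutathione beads, given DNA barcodes and pooled with a GST-only negative control. Pools were incubated with 200 nmole of a 16-mer random double-stranded DNA library in Tris/NaCl/DTT/glycerol buffer at room temperature for 30 min. They were then washed, crosslinked with 0.1% formaldehyde, proximity-ligated (BsaI/T4 ligase, 1 h, 37 °C), PCR-amplified and sequenced on an Illumina NextSeq500. Binding signal is each 6-mer's read frequency for a factor divided by its frequency for the GST control.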
# ETV5 = ETV5 (Homo sapiens, UniProt P41161 1-510); details: protein: recombinant; tags: N-terminal GST; dsDNA, one strand shown
# Sequence of ETV5 (P41161 whole entry): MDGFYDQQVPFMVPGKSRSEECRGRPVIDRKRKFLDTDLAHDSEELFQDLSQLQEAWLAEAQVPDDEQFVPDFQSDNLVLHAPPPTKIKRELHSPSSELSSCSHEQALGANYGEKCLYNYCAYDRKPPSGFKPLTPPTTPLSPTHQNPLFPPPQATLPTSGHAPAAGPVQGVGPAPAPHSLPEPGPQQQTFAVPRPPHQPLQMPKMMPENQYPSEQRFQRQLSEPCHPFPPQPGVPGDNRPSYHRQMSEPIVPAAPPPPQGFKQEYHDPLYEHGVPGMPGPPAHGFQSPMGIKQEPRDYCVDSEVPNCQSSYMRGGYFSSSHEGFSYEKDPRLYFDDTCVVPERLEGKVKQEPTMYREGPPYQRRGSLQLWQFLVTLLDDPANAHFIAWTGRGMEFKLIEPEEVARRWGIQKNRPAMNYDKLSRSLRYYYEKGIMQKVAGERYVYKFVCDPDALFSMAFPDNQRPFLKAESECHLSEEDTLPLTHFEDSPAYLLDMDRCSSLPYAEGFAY
# Outline: as §1
# HSF1 = HSF1 (Homo sapiens, UniProt Q00613 1-529); details: protein: recombinant; tags: N-terminal GST; chain copies: 3; dsDNA, one strand shown
# Sequence of HSF1 (Q00613 whole entry): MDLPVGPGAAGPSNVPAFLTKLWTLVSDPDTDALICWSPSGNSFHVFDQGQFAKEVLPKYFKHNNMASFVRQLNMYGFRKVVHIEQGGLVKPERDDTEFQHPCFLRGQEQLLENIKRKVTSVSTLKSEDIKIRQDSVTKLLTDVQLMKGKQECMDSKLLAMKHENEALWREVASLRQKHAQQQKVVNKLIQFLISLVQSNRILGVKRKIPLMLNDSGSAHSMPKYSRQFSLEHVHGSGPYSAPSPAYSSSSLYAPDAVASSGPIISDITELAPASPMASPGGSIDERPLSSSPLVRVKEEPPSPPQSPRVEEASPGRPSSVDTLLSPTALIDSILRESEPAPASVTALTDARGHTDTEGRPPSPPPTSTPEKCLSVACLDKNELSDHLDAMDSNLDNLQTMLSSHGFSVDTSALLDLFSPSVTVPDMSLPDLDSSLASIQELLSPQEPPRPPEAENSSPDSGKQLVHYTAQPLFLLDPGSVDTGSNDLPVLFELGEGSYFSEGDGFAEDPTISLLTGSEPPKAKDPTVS
# Outline: as §1
# SPIC = target: T2, SPIC (Homo sapiens, UniProt Q8N5J4 1-248); details: protein: recombinant; tags: N-terminal GST; dsDNA, one strand shown
# T2 sequence: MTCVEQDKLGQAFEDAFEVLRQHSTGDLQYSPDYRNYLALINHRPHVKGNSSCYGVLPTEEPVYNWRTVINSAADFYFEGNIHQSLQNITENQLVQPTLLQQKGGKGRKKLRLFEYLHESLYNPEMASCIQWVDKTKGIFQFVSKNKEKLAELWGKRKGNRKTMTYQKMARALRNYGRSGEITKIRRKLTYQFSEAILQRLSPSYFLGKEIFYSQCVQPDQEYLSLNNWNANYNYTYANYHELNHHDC
# Outline: as §1
# ELF4 = ELF4 (Homo sapiens, UniProt Q99607 1-663); details: protein: recombinant; tags: N-terminal GST; dsDNA, one strand shown
# Sequence of ELF4 (Q99607 whole entry): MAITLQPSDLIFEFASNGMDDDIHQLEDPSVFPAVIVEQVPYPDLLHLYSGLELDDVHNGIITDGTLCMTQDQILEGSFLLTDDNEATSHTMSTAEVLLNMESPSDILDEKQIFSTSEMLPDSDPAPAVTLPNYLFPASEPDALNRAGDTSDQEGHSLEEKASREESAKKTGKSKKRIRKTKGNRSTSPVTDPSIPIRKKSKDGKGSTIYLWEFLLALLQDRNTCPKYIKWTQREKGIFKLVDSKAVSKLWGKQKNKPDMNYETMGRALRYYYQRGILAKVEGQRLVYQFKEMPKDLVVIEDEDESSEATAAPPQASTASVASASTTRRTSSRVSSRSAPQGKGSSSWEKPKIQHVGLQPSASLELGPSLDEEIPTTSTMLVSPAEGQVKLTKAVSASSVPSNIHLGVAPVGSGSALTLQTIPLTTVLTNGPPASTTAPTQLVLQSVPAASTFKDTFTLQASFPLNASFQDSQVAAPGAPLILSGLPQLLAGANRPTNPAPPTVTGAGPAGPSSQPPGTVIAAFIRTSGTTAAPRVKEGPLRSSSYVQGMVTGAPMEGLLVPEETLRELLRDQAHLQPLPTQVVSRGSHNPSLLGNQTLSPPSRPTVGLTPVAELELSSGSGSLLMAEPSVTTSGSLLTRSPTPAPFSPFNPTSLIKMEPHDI
# Outline: as §1
# ELK4 = target: T3, ELK4 (Homo sapiens, UniProt P28324-2 1-405); details: protein: recombinant; tags: N-terminal GST; dsDNA, one strand shown
# T3 sequence: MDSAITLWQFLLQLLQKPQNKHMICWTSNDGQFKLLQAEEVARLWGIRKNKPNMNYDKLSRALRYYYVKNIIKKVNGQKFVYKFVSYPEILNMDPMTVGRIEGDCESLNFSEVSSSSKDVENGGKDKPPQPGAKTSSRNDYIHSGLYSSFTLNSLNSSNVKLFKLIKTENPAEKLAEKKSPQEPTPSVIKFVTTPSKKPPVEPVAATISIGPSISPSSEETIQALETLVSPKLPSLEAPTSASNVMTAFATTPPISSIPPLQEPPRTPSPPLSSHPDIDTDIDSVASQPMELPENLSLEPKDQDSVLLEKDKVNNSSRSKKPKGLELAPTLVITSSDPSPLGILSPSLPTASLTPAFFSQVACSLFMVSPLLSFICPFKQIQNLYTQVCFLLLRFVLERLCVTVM
# Outline: as §1
# ETV2 = target: T4, ETV2 (Homo sapiens, UniProt O00321 1-342); details: protein: recombinant; tags: N-terminal GST; dsDNA, one strand shown
# T4 sequence: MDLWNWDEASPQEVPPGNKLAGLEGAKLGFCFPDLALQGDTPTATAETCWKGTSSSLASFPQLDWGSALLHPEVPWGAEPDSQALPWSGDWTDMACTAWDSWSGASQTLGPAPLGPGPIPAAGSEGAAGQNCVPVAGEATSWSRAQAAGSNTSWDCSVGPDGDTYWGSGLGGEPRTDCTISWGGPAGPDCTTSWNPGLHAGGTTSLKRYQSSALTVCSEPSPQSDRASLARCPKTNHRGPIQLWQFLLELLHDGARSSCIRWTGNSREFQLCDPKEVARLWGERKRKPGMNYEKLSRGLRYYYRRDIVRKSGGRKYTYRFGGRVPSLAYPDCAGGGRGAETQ
# Outline: as §1
# ELF3 = target: T5, ELF3 (Homo sapiens, UniProt P78545 1-371); details: protein: recombinant; tags: N-terminal GST; dsDNA, one strand shown
# T5 sequence: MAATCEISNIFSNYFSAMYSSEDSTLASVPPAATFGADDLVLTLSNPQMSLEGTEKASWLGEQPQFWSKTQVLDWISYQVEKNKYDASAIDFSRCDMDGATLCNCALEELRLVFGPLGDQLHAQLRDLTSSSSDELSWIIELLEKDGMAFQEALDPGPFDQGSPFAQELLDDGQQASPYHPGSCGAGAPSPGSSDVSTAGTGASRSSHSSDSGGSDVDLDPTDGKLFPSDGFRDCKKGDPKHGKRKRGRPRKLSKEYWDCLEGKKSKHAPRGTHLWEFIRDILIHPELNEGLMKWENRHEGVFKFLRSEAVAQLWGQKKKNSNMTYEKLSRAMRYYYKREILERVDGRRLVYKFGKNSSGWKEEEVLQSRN
# Outline: as §1
# CRX = CRX (Homo sapiens, UniProt O43186 1-299); details: protein: recombinant; tags: N-terminal GST; dsDNA, one strand shown
# Sequence of CRX (O43186 whole entry): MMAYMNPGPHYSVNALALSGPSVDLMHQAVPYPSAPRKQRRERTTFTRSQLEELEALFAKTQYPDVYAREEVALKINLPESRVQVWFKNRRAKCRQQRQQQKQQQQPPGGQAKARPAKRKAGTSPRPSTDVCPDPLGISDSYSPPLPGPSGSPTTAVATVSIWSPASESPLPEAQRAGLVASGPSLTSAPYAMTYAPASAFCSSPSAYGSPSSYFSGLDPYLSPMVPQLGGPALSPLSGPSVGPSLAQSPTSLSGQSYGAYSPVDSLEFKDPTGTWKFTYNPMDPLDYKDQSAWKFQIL
# Outline: as §1
# ETV1 = ETV1 (Homo sapiens, UniProt P50549 1-477); details: protein: recombinant; tags: N-terminal GST; dsDNA, one strand shown
# Sequence of ETV1 (P50549 whole entry): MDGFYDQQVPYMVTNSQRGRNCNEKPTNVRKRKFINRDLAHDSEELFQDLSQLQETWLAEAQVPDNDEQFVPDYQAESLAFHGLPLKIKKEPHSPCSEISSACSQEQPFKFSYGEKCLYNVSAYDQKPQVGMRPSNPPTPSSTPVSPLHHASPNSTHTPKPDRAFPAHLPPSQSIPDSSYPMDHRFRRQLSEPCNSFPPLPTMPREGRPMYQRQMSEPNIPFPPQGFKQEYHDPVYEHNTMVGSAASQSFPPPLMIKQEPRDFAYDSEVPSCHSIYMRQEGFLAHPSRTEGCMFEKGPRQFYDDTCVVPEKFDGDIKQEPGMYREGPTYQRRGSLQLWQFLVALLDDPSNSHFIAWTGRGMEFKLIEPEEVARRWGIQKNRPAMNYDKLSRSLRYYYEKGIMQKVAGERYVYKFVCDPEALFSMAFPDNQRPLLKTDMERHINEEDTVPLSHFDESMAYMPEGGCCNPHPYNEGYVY
# Outline: as §1
# ERF = target: T6, ERF (Homo sapiens, UniProt P50548 1-548); details: protein: recombinant; tags: N-terminal GST; dsDNA, one strand shown
# T6 sequence: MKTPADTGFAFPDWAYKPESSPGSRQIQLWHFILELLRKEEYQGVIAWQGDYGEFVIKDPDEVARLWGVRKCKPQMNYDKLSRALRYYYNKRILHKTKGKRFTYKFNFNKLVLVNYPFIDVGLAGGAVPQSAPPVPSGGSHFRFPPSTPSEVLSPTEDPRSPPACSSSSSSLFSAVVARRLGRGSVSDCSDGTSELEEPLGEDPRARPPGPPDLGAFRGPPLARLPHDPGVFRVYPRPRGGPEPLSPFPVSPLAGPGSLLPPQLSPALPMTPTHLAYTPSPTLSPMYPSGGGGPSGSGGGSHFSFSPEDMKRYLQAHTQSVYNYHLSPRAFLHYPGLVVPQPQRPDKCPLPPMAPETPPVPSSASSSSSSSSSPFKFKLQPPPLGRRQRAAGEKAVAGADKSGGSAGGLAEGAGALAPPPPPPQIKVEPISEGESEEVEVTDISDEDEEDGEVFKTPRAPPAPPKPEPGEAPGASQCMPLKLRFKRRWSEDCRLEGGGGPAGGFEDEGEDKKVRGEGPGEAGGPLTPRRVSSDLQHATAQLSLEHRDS
# Outline: as §1
# ETV3L = target: T7, ETV3L (Homo sapiens, UniProt Q6ZN32 1-361); details: protein: recombinant; tags: N-terminal GST; dsDNA, one strand shown
# T7 sequence: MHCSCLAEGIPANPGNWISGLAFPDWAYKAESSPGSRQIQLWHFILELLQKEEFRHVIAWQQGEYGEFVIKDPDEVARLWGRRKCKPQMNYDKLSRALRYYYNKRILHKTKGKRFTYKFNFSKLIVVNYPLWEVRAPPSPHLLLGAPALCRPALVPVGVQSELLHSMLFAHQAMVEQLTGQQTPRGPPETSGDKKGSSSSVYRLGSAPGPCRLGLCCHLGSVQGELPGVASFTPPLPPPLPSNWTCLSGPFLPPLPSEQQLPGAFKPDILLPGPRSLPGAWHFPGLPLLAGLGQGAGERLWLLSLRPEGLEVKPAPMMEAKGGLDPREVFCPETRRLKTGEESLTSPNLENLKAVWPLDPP
# Outline: as §1
# ETS2 = target: T8, ETS2 (Homo sapiens, UniProt P15036 1-469); details: protein: recombinant; tags: N-terminal GST; dsDNA, one strand shown
# T8 sequence: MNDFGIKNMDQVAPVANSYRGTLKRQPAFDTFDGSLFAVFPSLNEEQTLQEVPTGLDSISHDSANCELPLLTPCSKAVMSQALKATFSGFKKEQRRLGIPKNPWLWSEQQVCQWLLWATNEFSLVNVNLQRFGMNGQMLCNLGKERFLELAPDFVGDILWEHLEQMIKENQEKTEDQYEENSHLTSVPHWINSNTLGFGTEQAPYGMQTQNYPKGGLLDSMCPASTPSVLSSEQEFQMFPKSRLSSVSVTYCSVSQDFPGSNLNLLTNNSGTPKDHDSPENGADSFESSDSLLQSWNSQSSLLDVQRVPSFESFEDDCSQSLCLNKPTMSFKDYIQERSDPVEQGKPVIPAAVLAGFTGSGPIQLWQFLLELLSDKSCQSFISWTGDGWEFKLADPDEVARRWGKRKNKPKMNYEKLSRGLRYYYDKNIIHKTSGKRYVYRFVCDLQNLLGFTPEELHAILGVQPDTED
# Outline: as §1
# SPDEF = target: T9, SPDEF (Homo sapiens, UniProt O95238 1-335); details: protein: recombinant; tags: N-terminal GST; dsDNA, one strand shown
# T9 sequence: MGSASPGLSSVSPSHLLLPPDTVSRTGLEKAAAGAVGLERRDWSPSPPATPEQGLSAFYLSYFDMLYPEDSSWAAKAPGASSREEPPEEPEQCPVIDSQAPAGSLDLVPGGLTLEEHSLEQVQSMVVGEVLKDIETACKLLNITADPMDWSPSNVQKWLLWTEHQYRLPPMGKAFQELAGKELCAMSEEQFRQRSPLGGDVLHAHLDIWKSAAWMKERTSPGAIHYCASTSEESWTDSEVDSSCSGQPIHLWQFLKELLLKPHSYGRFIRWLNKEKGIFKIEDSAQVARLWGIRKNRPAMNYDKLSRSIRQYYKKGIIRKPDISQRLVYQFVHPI
# Outline: as §1
# ETV7 = target: T10, ETV7 (Homo sapiens, UniProt Q9Y603 1-341); details: protein: recombinant; tags: N-terminal GST; dsDNA, one strand shown
# T10 sequence: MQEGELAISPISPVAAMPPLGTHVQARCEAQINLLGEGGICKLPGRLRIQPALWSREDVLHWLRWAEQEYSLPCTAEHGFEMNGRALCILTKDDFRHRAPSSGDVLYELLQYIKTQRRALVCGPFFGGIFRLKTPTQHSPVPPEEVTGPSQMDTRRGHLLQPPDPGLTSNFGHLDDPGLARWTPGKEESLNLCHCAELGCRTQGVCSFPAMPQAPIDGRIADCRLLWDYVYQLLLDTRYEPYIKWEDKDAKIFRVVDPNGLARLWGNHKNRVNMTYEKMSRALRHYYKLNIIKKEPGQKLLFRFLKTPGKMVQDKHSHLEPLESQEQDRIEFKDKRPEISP
# Outline: as §1
# ELF5 = target: T11, ELF5 (Homo sapiens, UniProt Q9UKW6-2 1-255); details: protein: recombinant; tags: N-terminal GST; dsDNA, one strand shown
# T11 sequence: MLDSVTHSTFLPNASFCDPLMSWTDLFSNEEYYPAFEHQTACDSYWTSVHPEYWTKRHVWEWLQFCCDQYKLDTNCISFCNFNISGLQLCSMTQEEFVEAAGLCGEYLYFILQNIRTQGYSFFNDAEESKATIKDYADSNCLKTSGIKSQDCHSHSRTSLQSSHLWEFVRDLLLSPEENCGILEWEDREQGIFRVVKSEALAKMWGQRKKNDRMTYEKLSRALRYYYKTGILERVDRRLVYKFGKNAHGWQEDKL
# Outline: as §1
# ETV3 = target: T12, ETV3 (Homo sapiens, UniProt P41162-2 1-143); details: protein: recombinant; tags: N-terminal GST; dsDNA, one strand shown
# T12 sequence: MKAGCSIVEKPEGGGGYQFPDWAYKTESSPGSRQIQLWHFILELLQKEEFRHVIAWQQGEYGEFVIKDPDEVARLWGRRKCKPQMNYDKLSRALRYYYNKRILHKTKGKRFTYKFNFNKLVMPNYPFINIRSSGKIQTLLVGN
# Outline: as §1
# ETV6 = ETV6 (Homo sapiens, UniProt P41212 1-452); details: protein: recombinant; tags: N-terminal GST; dsDNA, one strand shown
# Sequence of ETV6 (P41212 whole entry): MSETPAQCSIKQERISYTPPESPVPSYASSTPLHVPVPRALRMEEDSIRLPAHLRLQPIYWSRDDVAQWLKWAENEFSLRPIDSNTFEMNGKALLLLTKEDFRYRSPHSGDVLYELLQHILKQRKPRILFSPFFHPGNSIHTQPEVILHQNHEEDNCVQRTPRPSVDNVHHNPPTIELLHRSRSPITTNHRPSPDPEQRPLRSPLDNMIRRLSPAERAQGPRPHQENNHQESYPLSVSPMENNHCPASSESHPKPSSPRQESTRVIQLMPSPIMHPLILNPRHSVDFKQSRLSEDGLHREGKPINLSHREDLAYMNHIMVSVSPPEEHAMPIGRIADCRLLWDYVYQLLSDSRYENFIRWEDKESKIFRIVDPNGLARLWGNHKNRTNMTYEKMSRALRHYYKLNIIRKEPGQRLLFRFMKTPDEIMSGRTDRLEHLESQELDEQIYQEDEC
# Outline: as §1
sequence,measurement,setting,value
CTAGAT,binding signal,FEV,"1.13 fold enrichment (6-mer frequency, TF over GST control)"
same,binding signal,ETV5,"1.19 fold enrichment (6-mer frequency, TF over GST control)"
same,binding signal,HSF1,"2.7 fold enrichment (6-mer frequency, TF over GST control)"
same,binding signal,SPIC,"1.16 fold enrichment (6-mer frequency, TF over GST control)"
same,binding signal,ELF4,"1.16 fold enrichment (6-mer frequency, TF over GST control)"
same,binding signal,ELK4,"1.17 fold enrichment (6-mer frequency, TF over GST control)"
same,binding signal,ETV2,"1.17 fold enrichment (6-mer frequency, TF over GST control)"
same,binding signal,ELF3,"1.15 fold enrichment (6-mer frequency, TF over GST control)"
same,binding signal,CRX,"1.83 fold enrichment (6-mer frequency, TF over GST control)"
same,binding signal,ETV1,"1.17 fold enrichment (6-mer frequency, TF over GST control)"
same,binding signal,ERF,"1.24 fold enrichment (6-mer frequency, TF over GST control)"
same,binding signal,ETV3L,"1.34 fold enrichment (6-mer frequency, TF over GST control)"
same,binding signal,ETS2,"1.2 fold enrichment (6-mer frequency, TF over GST control)"
same,binding signal,SPDEF,"1.26 fold enrichment (6-mer frequency, TF over GST control)"
same,binding signal,ETV7,"1.2 fold enrichment (6-mer frequency, TF over GST control)"
same,binding signal,ELF5,"1.11 fold enrichment (6-mer frequency, TF over GST control)"
same,binding signal,ETV3,"1.19 fold enrichment (6-mer frequency, TF over GST control)"
same,binding signal,ETV6,"1.05 fold enrichment (6-mer frequency, TF over GST control)"
